SW480 rerep: inducers of DNA re-replication in SW480 colon cancer cells; SW480 DNA re-replication, Hoechst DNA content imaging, 48 h; Potency, µM (series often up to 46.1 µM), inactives show top-dose re-replication activation, usual class: activators; 1.8% of 340,000 active; AID 624297; note: % of control where 0% means no effect; nearly all actives have a fitted effect of over 55% in size
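SW480 cells exposed to compounds for 48 hr at 37 C, 5% CO2, then Hoechst-stained 40 min. Nuclear DNA content imaged by fluorescence scanning (405 nm excitation, 500-530 nm emission); re-replication scored as increased high-intensity nuclei.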
MCF10A rerep: induces DNA re-replication in MCF 10a normal breast cells; MCF 10A DNA re-replication, Hoechst nuclear intensity, 48 h; Potency, µM (series often up to 46.1 µM), inactives show top-dose activity, positive = re-replication, actives largely listed as activators; 2.9% of 350,000 active; note: % of control where 0% means no effect; nearly all actives have a fitted effect of over 50% in size
KB-V1 MDR tox: KB-V1 MDR subline cytotoxicity. KB-V1 MDR cells viability, CellTiter-Glo, 72 h. Potency, µM (series often up to 46.1 µM), actives largely listed as cytotoxic. 3.4% of 400,000 active. AID 1347076; note: % is set by controls: 0 for no effect and ±100 for the full control effect; nearly all actives have a fitted effect of over 60% in size
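Potencies derive from concentration-effect curves fitted to normalized luminescence (CellTiter-Glo) of KB-V1 cells treated for 72 h at 37 degrees C in phenol-red-free DMEM containing 10% FBS.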
KB-3-1 cytotox: kills parental KB-3-1 adenocarcinoma cells. KB-3-1 viability, CellTiter-Glo ATP luminescence, 72 h. 1.4% of 400,000 active. Potency, µM (doses to about 46.1 µM), actives largely listed as cytotoxic; note: % is set by controls: 0 for no effect and ±100 for the full control effect; nearly all actives have a fitted effect of over 60% in size
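Parental KB-3-1 adenocarcinoma cells in phenol-red-free DMEM with 10% FBS were pin-treated with compounds at several concentrations, incubated 72 h at 37 °C, and viability read by CellTiter-Glo luminescence; concentration-effect curves were fitted after normalization.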
HT1080-NT tox: kills 2HG-producing HT-1080-NT fibrosarcoma cells; Potency, µM (series often up to 46.1 µM), for inactives: top-dose activity, negative = less viability, usual class: cytotoxic; 1.6% of 360,000 active; AID 686970; HT-1080-NT fibrosarcoma viability, CellTiter-Glo ATP luminescence, 48 h;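 note: NT is the 2HG producing partner of a matched IDH1 knockdown line; 0% = DMSO-treated cells and -100% = media-only wells without cells; nearly all actives have a fitted effect of over 55% in size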
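750 cells/well, RPMI + 5% FBS; 2 h settle, compound pin-transfer, 48 h at 37 degrees C. CellTiter-Glo 10 min RT, luminescence. Normalized to DMSO and media-only wells.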
HT1080 IDH1KD tx: HT-1080 IDH1 knockdown cell toxicity (counter line). Potency, µM (top dose mostly 46.1 µM), for the others: top-dose activity, negative = toxicity, usual class: cytotoxic. HT-1080 IDH1 knockdown viability, ATP luminescence, 48 h. 2% of 360,000 active;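 note: 0% = DMSO wells and -100% = cell-free medium wells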
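IDH1KD HT-1080 cells, 750/well, RPMI + 5% FBS; compound pinned after 2 h settling; 48 h, 37 °C; CellTiter-Glo luminescence; % activity normalised to DMSO and no-cell wells; curves fitted, classed by r2 and efficacy.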
* marks the source's active call; other numbers are inactive results; i = inactive; ? = inconclusive; . = not tested or not shown; [ ] = dose if it differs, or a comment. An excerpt weighted towards active compounds, which were near 8% of everything screened. Calls come from the whole dose curve; as a rule, active = well fitted curve in the direction sought with a large enough effect; inconclusive = small, poorly fitted or top-dose-only effect, or another doubt; inactive = no such curve, though single readings can be large; an effect the other way counts as inactive or inconclusive. Potency is the fitted concentration of half-maximal effect.

SMILES	SW480 rerep	MCF10A rerep	KB-V1 MDR tox	KB-3-1 cytotox	HT1080-NT tox	HT1080 IDH1KD tx
O=C(NCCc1cccs1)c1ccc(Cn2c(SCc3ccccc3)nc3cccnc32)cc1	.	.	i	i	.	.
Cc1nnc(SC(C)C(=O)NC2CCCCC2)s1 (centres undefined)	-26%	0%	i	i	-3%	9%
c1ccc(-c2noc(-c3ccc4ccccc4c3)n2)nc1	-16%	17%	5.8µM*	?	-19%	-25%
CSc1ccc(S(=O)(=O)NC2CCCCCC2)cc1	-4%	9.2µM*	?	i	0%	6%
CCn1cc(C(=O)N2CCCC2)c(=O)c2cc(S(=O)(=O)N3CC(C)CC(C)C3)ccc21 (centres undefined)	5%	-2%	i	i	0%	-7%
CCCOc1ccc(OCCOCCNCc2ccccc2)cc1	?	?	8.2µM*	i	-14%	-2%
CN(C)CCCNc1ncnc2ccc(-c3ccc4c(c3)OCO4)cc12	.	.	i	i	.	.
Cc1ccc(-n2nnnc2SCC(=O)NCC2(N3CCOCC3)CCCCC2)c(C)c1	-4%	?	21µM*	i	4%	-3%
COc1cccc(C2=CC(c3cccc(OC)c3OC(F)F)n3nnnc3N2)c1 (centres undefined)	?	?	i	i	-4%	-21%
CCOc1ccc(NC(=O)CSc2nnc(C3CC3)n2C2CC2)cc1	-9%	-3%	13µM*	i	9%	17%
O=C1NC(Cc2ccccc2)c2nc3cc(F)ccc3c(=O)n2-c2cc3ccccc3cc21 (centres undefined)	.	.	?	?	?	16µM*
O=C1C(Cl)=C(N2CCCCC2)C(=O)C(Cl)=C1c1cnc(N2CCCCC2)s1	5.8µM*	5.8µM*	i	18µM*	?	16µM*
Cc1cccc(-c2nc(C)c(CCNC(=O)C(=O)Nc3ccccc3C#N)s2)c1	.	.	?	i	.	.
COc1ccc(CNC(C)CCc2ccccc2)cc1 (centres undefined)	-2%	-2%	i	i	-17%	-18%
CCOc1cc(/C=C2\CCCC(C(=O)C(F)(F)F)=C2O)ccc1O	?	18µM*	i	i	?	?
COCCNC(=O)/C(C#N)=C/c1c(N2CCN(c3ccccc3)CC2)nc2ccccn2c1=O	-6%	24%	i	i	25%	0%
COC(=O)c1c(NC(=S)Nc2cc(OC)c(Cl)cc2OC)sc2c1CCCCC2	-2%	?	21µM*	i	-8%	16%
C/C(=N\NC(=O)c1nnn(-c2nonc2N)c1CN(C)c1ccccc1)c1ccc(O)cc1	-13%	-20%	i	i	-15%	-15%
CC1(C(=O)Nc2cccc(OC(F)(F)F)c2)Cc2c(-c3ccc4c(c3)OCO4)ccnc2O1 (centres undefined)	.	.	i	?	?	16µM*
CN(C)c1ccc(-c2noc(C3CCN(S(=O)(=O)c4cccc(Cl)c4)CC3)n2)cc1	-2%	?	6.5µM*	16µM*	6%	-2%
CCOC(=O)C1=C(N)n2c(s/c(=C\c3ccncc3)c2=O)=C(C(=O)OCC)C1c1ccncc1 (centres undefined)	2%	6%	i	i	1%	-6%
CCc1ccc(-n2cc(-c3ccc(F)cc3)[n+]3c2SCCC3)cc1	26%	25%	i	9.2µM*	?	?
Cc1[nH]c2ccccc2c1C(=O)Cn1c(=O)oc2ccccc21	0%	1%	16µM*	i	-3%	?
Cn1c(N2CCOCC2)c(/C=N/O)c2ccccc21	-3%	-5%	i	i	-9%	8%
CCCn1c(=O)[nH]c(=O)c2c1nc(-c1ccccc1OC(F)F)n2CCOC	1%	6%	18µM*	i	2%	4%
SMILES	SW480 rerep	MCF10A rerep	KB-V1 MDR tox	KB-3-1 cytotox	HT1080-NT tox	HT1080 IDH1KD tx
O=C(CSc1ccc(-c2cccnc2)nn1)Nc1ccccc1	-29%	1%	?	i	10%	-9%
COc1cc(/C=N/OCC(=O)NC2CCCCC2C)ccc1OCc1ccc(Cl)cc1 (centres undefined)	-2%	16µM*	8.2µM*	?	-21%	?
CCCCCCCCCC(=O)N[C@H](CN1CCOCC1)[C@H](O)c1ccccc1	-7%	-7%	?	i	16µM*	?
COc1ccccc1CNC(=O)CCC(=O)N1CC2CCCN2c2ccccc21 (centres undefined)	.	.	i	i	.	.
N#Cc1sc2nc(-c3ccccc3)cc(C(F)(F)F)c2c1N	2.9µM*	4%	i	i	-3%	-1%
CCCCN(CC)CCNC(=O)c1c(C)oc2ncnc(N3CCOCC3)c12	.	.	i	i	.	.
CCN(N=O)c1ccc(/C=C2\C=Cc3ccccc32)cc1	.	.	?	i	.	.
CCCCc1nn2c(=O)cc(COC(=O)CNC(=O)c3ccccc3C)nc2s1	.	.	i	i	.	.
COc1ccc(-n2c(/C=C(\C)O)nc(=O)c3c(C)cc(C)nc32)cc1	0%	2%	7.3µM*	i	-1%	4%
Cc1ccc(NC(=O)Cn2c(=O)n(CCC(=O)N3CCc4ccccc4C3)c(=O)c3ccccc32)cc1	.	.	i	i	.	.
COc1cc(NC(=O)CSc2nc(C3CC3)nc3ccccc23)cc(OC)c1	?	?	i	i	13µM*	?
CCN(CC)S(=O)(=O)c1ccc(OC)c(NC(=O)c2cc([N+](=O)[O-])ccc2Cl)c1	0%	1%	i	18µM*	-9%	-15%
COc1ccc(-c2cc(=O)c3c(OC)c(OC)c(OC)c(OC)c3o2)cc1OC	-81%	?	?	i	-8%	-22%
C=C1NN(Cc2ccccc2)C(=O)N1c1ccc(OCc2ccccc2)cc1	.	.	i	i	.	.
O=C(NC(=S)Nc1ccc(CN2CCCCC2)cc1)c1cccc(OCc2ccccc2)c1	3%	23µM*	?	i	?	21µM*
CC(C)CNC(=O)C1=CC(c2ccc3c(c2)OCO3)=NS(=O)(=O)N1C	.	.	i	i	.	.
Cc1ccc(S(=O)(=O)N2CCC(=O)N([C@H](COCc3ccc(C(F)(F)F)cc3)Cc3ccccc3)CC2)cc1	.	.	i	?	3%	4%
